# Bioassay records (PubChem)
# A selection: hits, their analogues and other compounds. The true share with any hit is near 1.5%.
# HIF activator = HIF pathway transcriptional activation; U2OS HRE-luciferase reporter, luminescence; normalized: DMSO 0%, desferrioxamine 100%; activation, % at 7.5 µM (by protocol); hit rate 0.32% among 300,000; AID 1910;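 active = mean activation of at least 10% of the iron chelator positive control signal, with at least half of replicates also reaching 10%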
# Dyrk1A ADPGlo = blocks rat Dyrk1A kinase activity; Q63470; ADP-Glo luminescence, NFATc1 peptide; inhibition, % at 12.5 µM; hit rate 0.43% among 310,000; AID 504441; in the data active = inhibition above about 50%;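 also: plate controls were vehicle with enzyme for no effect and no enzyme for full effect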
# STK33 inh = human STK33 kinase inhibition | hit rate 0.073% among 320,000 | purified STK33, MBP phosphorylation, ADP-Glo luminescence | inhibition, % at 10 µM | Q9BYT3;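 active = inhibition at or above 25%, using the most active replicate where run in duplicate; inactive = inhibition below 25%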
# PP1 counter = counter-screen for PP5 inhibitors: inhibitors of human PP1-alpha; P62136; purified PP1alpha, OMFP fluorescence; inhibition, % at 6.7 µM; hit rate 0.9% among 320,000; AID 2235;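 active = inhibition above the mean inhibition of all tested compounds plus 3 SD, computed separately for each screening campaign, cut at about 15% in these data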
# PP5 primary = inhibitors of human protein phosphatase 5 (PP5); P53041; purified PP5c, OMFP substrate fluorescence; inhibition, % at 6.7 µM; hit rate 0.18% among 320,000; AID 1987;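 active = inhibition above the campaign's mean inhibition across all tested compounds plus 3 SD, cut at about 9.5% in these data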;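 also: 0% = DMSO only and 100% = 100 µM cantharidin control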
# Target sequence (P53041 whole entry, looked up): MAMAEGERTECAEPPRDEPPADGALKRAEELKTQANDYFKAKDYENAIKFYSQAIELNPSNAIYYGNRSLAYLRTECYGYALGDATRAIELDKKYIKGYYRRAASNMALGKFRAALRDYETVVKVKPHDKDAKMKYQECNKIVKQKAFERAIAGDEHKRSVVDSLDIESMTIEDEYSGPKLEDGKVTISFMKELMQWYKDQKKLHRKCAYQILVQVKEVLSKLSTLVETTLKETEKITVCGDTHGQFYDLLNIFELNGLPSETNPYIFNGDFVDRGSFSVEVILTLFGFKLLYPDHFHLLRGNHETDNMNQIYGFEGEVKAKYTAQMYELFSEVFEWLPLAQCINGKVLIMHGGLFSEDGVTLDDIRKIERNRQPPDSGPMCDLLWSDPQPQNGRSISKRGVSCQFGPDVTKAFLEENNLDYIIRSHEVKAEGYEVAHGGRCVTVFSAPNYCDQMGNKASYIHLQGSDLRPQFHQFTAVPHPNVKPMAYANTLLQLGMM
# PP5 inh confirm = confirmation of human PP5 phosphatase inhibitors | shares compounds with PP5 primary | inhibition, % at 6.7 µM | hit rate 22% among 460 | Purified PP5, fluorogenic phosphatase substrate, fluorescence; in the data active = inhibition above about 9.5%
# PP1 counter 3x = PP1 phosphatase inhibition, counter-screen for PP5 inhibitors. shares compounds with PP5 primary. PP1 enzyme, fluorescent phosphatase substrate. inhibition, % at 6.7 µM. hit rate 4% among 460. AID 2355; in the data active = inhibition above about 16%
# PP1 confirm = human PP1 phosphatase inhibition, confirmation. shares compounds with PP1 counter. purified PP1alpha, OMFP substrate fluorescence. inhibition, % at 6.7 µM. hit rate 52% among 1,900. AID 2358;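 active = mean PP1 inhibition above a set limit taken from the earlier primary screen, cut at about 15% in these data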
# PP5 inh counter = counter-screen for PP1 inhibitors: human PP5 phosphatase inhibition; shares compounds with PP1 counter; purified PP5c, OMFP fluorescence; inhibition, % at 6.7 µM; hit rate 4% among 1,900; AID 2360;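 active = mean PP5 inhibition over triplicate wells above about 9.5% taken from the earlier PP1 screen, limit read from the data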
# Dyrk1A artifact = ADP-Glo luciferase interference, Dyrk1A counter-screen | shares compounds with Dyrk1A ADPGlo | ADP-Glo luciferase artifact assay, no Dyrk1A, luminescence | AC50, µM (titrated, usually from 12 µM), inactives show at the top dose activity change, negative = inhibition | 1,300 tested, under 10 active | AID 588348;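 active = fitted half-maximal dose AC50 no more than ten times the top valid tested dose, with luminescence dropping as dose rises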
# Numbers without * were called inactive; / = not tested or not shown.
SMILES,HIF activator,Dyrk1A ADPGlo,STK33 inh,PP1 counter,PP5 primary,PP1 confirm,PP5 inh counter,others
Nc1ccc(N=Nc2ccccc2)c2cccnc12,-6,4,10,1,6,/,/,
CN(C)S(=O)(=O)c1ccc(NC(=O)c2cc3ccccc3o2)cc1,2,75*,1,4,10*,/,/,PP5 inh confirm=-4;PP1 counter 3x=-2;Dyrk1A artifact=8%
CC(CNC(=O)COC(=O)c1ccco1)c1ccccc1 (stereo not drawn),/,-2,0,-4,-4,/,/,
COc1ccc(Sc2nc(-c3ccccn3)ncc2OC)cc1,0,-2,-3,57*,6,56*,-1,
c1ccc(-c2ccc(C3=Nn4c(nnc4-c4cc(-c5ccccc5)n[nH]4)SC3)cc2)cc1,1,-7,2,30*,3,33*,3,
Fc1ccc(Nc2nc(N/N=C/c3ccco3)nc(N3CCCCC3)n2)cc1,-1,17,-1,4,1,/,/,
CCN(CC(=O)Nc1ccccc1OC)C(=O)COc1ccc(C#N)cc1,/,7,/,/,/,/,/,
Cc1ccc(Nc2nnc(SCC(=O)Nc3cc(C(=O)O)ccc3C)s2)c(C)c1,0,2,-1,2,0,/,/,
CC(C)[C@H](NC(=O)c1ccccc1Cl)C(=O)Nc1nc(-c2ccccn2)cs1,20*,-2,0,18*,3,27*,0,
CCCCCCCCCCCCCCCC[N+](C)(C)CCN(Cc1ccc(OC)cc1)c1ncccn1,/,63*,43*,69*,11*,35*,7,Dyrk1A artifact=11%
COc1ccc(N2Cc3ccc(C(=O)N/N=C\c4ccc(O)cc4O)cc3C2)cc1,5,/,4,19*,4,13,-3,
O=c1c2c(O)cc(O)cc2oc2c(O)ccc(O[C@H]3O[C@@H](CO)[C@H](O)[C@@H](O)[C@@H]3O)c12,/,73*,21,/,/,/,/,Dyrk1A artifact=9%
CC(C)(C)C1C=C(Sc2ccccc2)C(=O)O1 (stereo not drawn),0,0,-1,0,3,/,/,
c1ccc(-n2cnc3ccccc32)nc1,2,-3,-1,-1,2,/,/,
O=C(N/N=C/c1cc([N+](=O)[O-])ccc1O)c1cccc2cc[nH]c12,27*,-4,-1,29*,1,20*,-4,
Cc1cccc(NC(=O)CN(C)S(=O)(=O)c2ccc(-c3ccc(=O)[nH]n3)s2)c1C,0,-10,-1,6,3,/,/,
Cc1ccc(C)c(NC(=O)CSc2nc(N)c(NC(=O)c3cccs3)c(=O)[nH]2)c1,/,2,/,/,/,/,/,
N#Cc1c(N2CCCC2)nc(N)c2c(N)nc(N3CCCC3)cc12,2,67*,5,6,16*,/,/,PP5 inh confirm=25*;PP1 counter 3x=18*;Dyrk1A artifact=9%
O=C1NC(=O)/C(=C/c2ccc(O)cc2)S1,1,90*,33*,-2,3,/,/,Dyrk1A artifact=9%
Cc1ccc2oc(C(=O)N3CCN(Cc4nccn4C)CC3)c(C)c2c1,0,3,0,-3,2,/,/,
COc1ccccc1OCCCN1C(=O)C(=O)c2cccc(C)c21,1,-8,0,1,1,/,/,
COc1ccc(/C=N/NC(=S)NC2CCS(=O)(=O)C2)cc1 (stereo not drawn),-1,0,/,1,0,/,/,
CN(CC(=O)Nc1ccccc1Br)Cc1nc2ccccc2c(=O)[nH]1,0,3,-1,3,4,/,/,
CC(C)(C)OC(=O)N[C@@H](CCCCNC(=O)OCc1ccccc1)c1nnc([C@H](CCCCNC(=O)OCc2ccccc2)NC(=O)OC(C)(C)C)o1,0,3,1,23*,5,13,2,
COc1ccc(/C=C/C(=O)NC(=S)Nc2ccc(S(=O)(=O)N=C(N)N)cc2)cc1OC,0,3,1,20*,1,23*,-2,
